In PubChem BioAssay (Tox21):
Results filed as inconclusive are left out. The source made the active and inactive calls. Unless noted, calls follow the shape of the dose curve; as a rule, active = well fitted curve in the direction sought with a large enough effect in the repeat runs; inconclusive = weak or mixed curves; inactive = no such curve, though single readings can be large; an effect the other way counts as inactive or inconclusive.

Key:
[1] = qHTS assay for small molecule agonists of the p53 signaling pathway (AID 651631; calls by dose curve; also: nearly all actives have a fitted effect of over 15% in size; also: potency is read from the fitted curve at half-maximal effect)
How it was run: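 HCT-116 cells carrying a beta-lactamase reporter under p53 response elements were dosed with compound for 16 h at 37 °C. LiveBLAzer B/G FRET substrate was then added for 2 h at room temperature, and fluorescence intensity was read to detect pathway agonism.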

[2] = qHTS assay for small molecules that induce genotoxicity in human embryonic kidney cells expressing luciferase-tagged ATAD5 (AID 651632); also: nearly all actives have a fitted effect of over 15% in size; also: potency is read from the fitted curve at half-maximal effect
How it was run: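 Luminescent reporter readout, HEK293T ATAD5-luc line: 16 hr drug exposure (37C, 5% CO2) followed by Amplite, 30 min RT.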

[3] = qHTS assay to test for compound auto fluorescence at 535 nm (green) in HEK293 cells (AID 720680)
[4] = target: Glucocorticoid receptor (Homo sapiens) (UniProt P04150); assay: qHTS assay to identify small molecule antagonists of the glucocorticoid receptor (GR) signaling pathway (AID 720692; active = well fitted inhibition curve with a large enough effect in the signal ratio in the repeat runs, not every such curve was filed as active; the % refers to the signal ratio; also: potency is read from the fitted curve at half-maximal effect)
Glucocorticoid receptor (Homo sapiens), sequence (P04150 whole entry, looked up): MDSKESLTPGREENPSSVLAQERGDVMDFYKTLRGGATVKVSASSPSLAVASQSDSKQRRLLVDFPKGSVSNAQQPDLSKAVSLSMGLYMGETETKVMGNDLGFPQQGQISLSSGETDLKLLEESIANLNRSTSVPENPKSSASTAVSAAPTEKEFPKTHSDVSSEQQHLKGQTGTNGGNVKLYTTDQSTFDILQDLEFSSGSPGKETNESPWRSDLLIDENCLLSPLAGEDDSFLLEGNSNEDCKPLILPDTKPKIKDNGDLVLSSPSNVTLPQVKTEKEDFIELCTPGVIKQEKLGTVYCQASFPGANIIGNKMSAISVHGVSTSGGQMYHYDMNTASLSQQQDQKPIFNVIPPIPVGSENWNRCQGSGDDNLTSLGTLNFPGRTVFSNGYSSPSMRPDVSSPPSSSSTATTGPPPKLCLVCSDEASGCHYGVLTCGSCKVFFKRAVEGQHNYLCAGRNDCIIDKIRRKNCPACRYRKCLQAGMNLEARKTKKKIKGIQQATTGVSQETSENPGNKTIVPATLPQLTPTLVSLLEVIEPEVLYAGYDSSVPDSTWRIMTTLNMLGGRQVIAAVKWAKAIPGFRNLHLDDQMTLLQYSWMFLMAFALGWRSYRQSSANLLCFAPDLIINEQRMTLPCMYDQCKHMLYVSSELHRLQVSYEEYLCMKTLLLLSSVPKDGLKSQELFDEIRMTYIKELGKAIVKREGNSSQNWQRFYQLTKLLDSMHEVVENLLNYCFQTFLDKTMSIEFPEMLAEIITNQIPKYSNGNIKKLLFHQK
How it was run: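 Inhibition of glucocorticoid signalling is measured in HeLa cells with a GRE-controlled beta-lactamase reporter; cells are co-treated with compound and 5 nM dexamethasone (final) for 18 h before FRET substrate readout.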

[5] = qHTS assay for identifying genotoxic compounds that show differential cytotoxicity against isogenic chicken DT40 cell lines with known DNA damage response pathways - wild type cell line (AID 743012); also: nearly all actives have a fitted effect of over 60% in size; also: potency is read from the fitted curve at half-maximal effect
How it was run: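 First, wild type DT40 cells were plated at 300 per well and equilibrated about 0.5 h at 37 C/5% CO2. Next, compounds in DMSO were added and exposure lasted 40 h. Finally, CellTiter-Glo was added for 30 min at room temperature and luminescence recorded.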

[6] = qHTS assay for identifying genotoxic compounds that show differential cytotoxicity against isogenic chicken DT40 cell lines with known DNA damage response pathways - Rev3 mutant cell line (AID 743014); also: nearly all actives have a fitted effect of over 55% in size; also: potency is read from the fitted curve at half-maximal effect
[7] = qHTS assay to identify small molecule antagonists of the androgen receptor (AR) signaling pathway using the MDA cell line - cell viability counter screen (AID 743041; also: nearly all actives have a fitted effect of over 45% in size)
How it was run: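 Same-well cytotoxicity was assessed by CellTiter-Fluor in MDA-kb2 AR-luc cells after 16 h of compound treatment under R1881 agonism.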

[8] = qHTS assay to identify small molecule antagonists of the thyroid receptor (TR) signaling pathway - cell viability counter screen (AID 743064); also: nearly all actives have a fitted effect of over 50% in size; also: potency is read from the fitted curve at half-maximal effect
How it was run: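 GH3.TRE-Luc rat pituitary cells dosed after 4 hr plating, co-stimulated with T3 at 1 nM final, incubated 23.5 h at 37 C. Viability measured in the same wells by CellTiter-Fluor fluorescence after 30 min further at 37 C.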

[9] = qHTS assay to identify small molecule antagonists of the thyroid receptor (TR) signaling pathway (AID 743065); also: nearly all actives have a fitted effect of over 55% in size; also: potency is read from the fitted curve at half-maximal effect
How it was run: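 GH3.TRE-Luc rat pituitary cells (two TREs driving luciferase) were dosed with compound, then stimulated with 1 nM T3 (final) for 23.5 h at 37 C. ONE-Glo luminescence was the read-out, with CellTiter-Fluor fluorescence as the cytotoxicity counter-screen.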

[10] = system: thyroid hormone receptor (rat, GH3 cells); assay: qHTS assay to identify small molecule agonists of the thyroid receptor (TR) signaling pathway (AID 743066; calls by dose curve)
[11] = qHTS assay to identify small molecule antagonists of the estrogen receptor alpha (ER-alpha) signaling pathway using the BG1 cell line - cell viability counter screen (AID 743081);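 also: compound given together with 17beta-estradiol as the ER stimulus; series mostly up to about 70 µM; nearly all actives have a fitted effect of over 45% in size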
[12] = target: Peroxisome proliferator-activated receptor gamma (Homo sapiens) (UniProt P37231); assay: qHTS assay to identify small molecule agonists of the peroxisome proliferator-activated receptor gamma (PPARg) signaling pathway (AID 743094; active = well fitted activation curve with a large enough effect in the signal ratio in the repeat runs, not every such curve was filed as active; the % refers to the signal ratio)
Peroxisome proliferator-activated receptor gamma (Homo sapiens), sequence (P37231 whole entry, looked up): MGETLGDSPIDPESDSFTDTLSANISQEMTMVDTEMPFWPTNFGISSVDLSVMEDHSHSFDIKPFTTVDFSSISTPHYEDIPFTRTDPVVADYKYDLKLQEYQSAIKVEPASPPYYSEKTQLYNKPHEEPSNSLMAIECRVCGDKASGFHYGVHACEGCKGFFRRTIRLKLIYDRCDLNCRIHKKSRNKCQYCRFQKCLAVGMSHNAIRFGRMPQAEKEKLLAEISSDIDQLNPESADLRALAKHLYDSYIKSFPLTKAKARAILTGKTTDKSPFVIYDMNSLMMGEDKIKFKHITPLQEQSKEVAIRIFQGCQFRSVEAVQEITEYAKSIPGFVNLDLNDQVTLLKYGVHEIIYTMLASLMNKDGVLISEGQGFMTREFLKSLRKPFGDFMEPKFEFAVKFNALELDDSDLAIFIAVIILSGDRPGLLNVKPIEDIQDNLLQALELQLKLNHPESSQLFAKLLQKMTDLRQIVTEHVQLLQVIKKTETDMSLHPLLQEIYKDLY
How it was run: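 Compounds dissolved in DMSO were added to PPARg UAS-bla HEK293H cells for 17 h at 37C, and reporter expression was quantified by fluorescence intensity after 1 h with LiveBLAzer B/G FRET substrate.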

[13] = qHTS assay to identify small molecule phospholipidosis (PLD) inducers (AID 1259344; active = well fitted curve in the direction sought with a large enough effect; an effect the other way counts as inactive or inconclusive)
How it was run: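 Quantitative HTS in HepG2: compound plus LipidTOX Red dye for 24 h, paraformaldehyde fixation with Hoechst 33342, widefield high-content imaging; amiodarone as positive and DMSO as negative control.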

[14] = qHTS assay for small molecule disruptors of the mitochondrial membrane potential (AID 720635); also: potency is read from the fitted curve at half-maximal effect
How it was run: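 HepG2 cells exposed to compound 1 hr at 37C, then Mito-MPS dye 30 min. Ratio read of aggregate (540/590 nm) versus monomer (490/535 nm) fluorescence.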

[15] = qHTS assay to test for compound auto fluorescence at 460 nm (blue) in HepG2 cell free culture (AID 720685); also: potency is read from the fitted curve at half-maximal effect
How it was run: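 Compound (23 nL) or DMSO pinned into cell-free MEM with 10% FBS; blue fluorescence read at 405/460 nm excitation/emission, expressed as auto-fluorescence equivalency to triamterene.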

[16] = target: Estrogen receptor (Homo sapiens) (UniProt P03372); assay: qHTS assay to identify small molecule antagonists of the estrogen receptor alpha (ER-alpha) signaling pathway (AID 743069; active = well fitted curve in the direction sought with a large enough effect in the signal ratio in the repeat runs, not every such curve was filed as active; the % refers to the signal ratio)
Estrogen receptor (Homo sapiens), sequence (P03372 whole entry, looked up): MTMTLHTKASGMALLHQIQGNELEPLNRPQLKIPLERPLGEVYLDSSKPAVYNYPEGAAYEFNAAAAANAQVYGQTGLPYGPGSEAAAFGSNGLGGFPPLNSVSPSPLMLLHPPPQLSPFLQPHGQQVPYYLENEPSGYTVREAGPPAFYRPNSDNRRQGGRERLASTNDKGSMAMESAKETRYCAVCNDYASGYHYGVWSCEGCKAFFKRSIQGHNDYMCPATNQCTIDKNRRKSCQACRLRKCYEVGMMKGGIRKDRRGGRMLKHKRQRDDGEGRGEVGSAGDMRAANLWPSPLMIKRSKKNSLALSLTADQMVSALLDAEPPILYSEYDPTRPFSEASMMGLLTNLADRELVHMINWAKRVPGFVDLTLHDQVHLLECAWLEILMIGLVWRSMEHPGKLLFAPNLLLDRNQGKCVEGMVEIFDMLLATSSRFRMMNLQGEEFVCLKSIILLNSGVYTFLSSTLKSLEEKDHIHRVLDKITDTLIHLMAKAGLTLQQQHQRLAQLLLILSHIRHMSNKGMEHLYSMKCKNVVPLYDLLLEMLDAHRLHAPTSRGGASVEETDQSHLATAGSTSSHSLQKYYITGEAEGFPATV
How it was run: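 Reporter cells (ER-alpha-bla, HEK293 background) are conditioned overnight in stripped-serum medium (2% charcoal-stripped FBS). Compound and 17beta-estradiol exposure runs 18 hr at 37C, 5% CO2.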

[17] = target: Estrogen receptor (Homo sapiens) (UniProt P03372); assay: qHTS assay to identify small molecule agonists of the estrogen receptor alpha (ER-alpha) signaling pathway (AID 743075; calls by dose curve;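 also: HEK293 GripTite cells with ER-alpha and UAS-driven beta-lactamase reporter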)
[18] = target: Estrogen receptor (Homo sapiens) (UniProt P03372); assay: qHTS assay to identify small molecule agonists of the estrogen receptor alpha (ER-alpha) signaling pathway using the BG1 cell line (AID 743079); also: nearly all actives have a fitted effect of over 20% in size; also: potency is read from the fitted curve at half-maximal effect
[19] = qHTS assay to identify small molecule antagonists of the estrogen receptor alpha (ER-alpha) signaling pathway using the BG1 cell line (AID 743080; calls by dose curve;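 also: BG1 cells stimulated with 17beta-estradiol alongside compound; series mostly up to about 70 µM; nearly all actives have a fitted effect of over 25% in size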)
How it was run: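 Seeding, 24 h rest, compound transfer from DMSO, 17beta-estradiol addition, 21.5 h incubation, CellTiter-Fluor (30 min, 37 C), then ONE-Glo (30 min, room temperature): this sequence was run on BG1-Luc-4E2 reporter cells.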

[20] = qHTS assay for small molecules that induce genotoxicity in human embryonic kidney cells expressing luciferase-tagged ATAD5 - cell viability (AID 651634; calls by dose curve; also: nearly all actives have a fitted effect of over 25% in size; also: potency is read from the fitted curve at half-maximal effect)
How it was run: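 Viability read: CellTiter-Fluor fluorescence, 30 min at 37C. Cells: HEK293T, luciferase-tagged ATAD5. Exposure: 15.5 hr, 37C, 5% CO2, compound or DMSO vehicle.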
% is scaled to controls: 0 for no effect and ±100 for the full control effect; tags tell the direction and shape of the fitted curve or compound fluorescence and quenching.

CCC1(c2ccccc2)C(=O)NC(=O)N(C)C1=O (configuration not stated)
inactive: Potency [1] | Potency [2] | Potency [3] | Potency [4] | Potency [5] | Potency [6] | Potency [7] | Potency [8] | Potency [9] | Potency [10] | Potency [11] | Potency [12] | Potency [13]

CC(C)C[C@H]1C(=O)N2CCC[C@H]2[C@]2(O)O[C@](NC(=O)[C@@H]3C[C@@H]4c5cccc6[nH]cc(c56)C[C@H]4N(C)C3)(C(C)C)C(=O)N12
inactive: Potency [1] | Potency [2] | Potency [14] | Potency [15] | Potency [7] | Potency [10] | Potency [16] | Potency [17] | Potency [18] | Potency [19] | Potency [13]
active: Potency [5] 29.8 µM | Potency [6] 23.7 µM | Potency [8] 29.8 µM | Potency [9] 29.8 µM

c1csc(C2(N3CCCCC3)CCCCC2)c1
inactive: Potency [1] | Potency [2] | Potency [20] | Potency [14] | Potency [3] | Potency [15] | Potency [5] | Potency [6] | Potency [7] | Potency [8] | Potency [9] | Potency [10] | Potency [16] | Potency [17] | Potency [18] | Potency [19] | Potency [11] | Potency [12] | Potency [13]

O=c1ccc2cc(O[C@@H]3O[C@H](CO)[C@@H](O)[C@H](O)[C@H]3O)c(O)cc2o1
inactive: Potency [2] | Potency [14] | Potency [3] | Potency [5] | Potency [6] | Potency [9] | Potency [10] | Potency [18] | Potency [19] | Potency [13]
active: Potency [1] 7.17 µM | Potency [15] 8.91 µM [fluorescent]

O=C(O)CCCO
inactive: Potency [1] | Potency [2] | Potency [20] | Potency [14] | Potency [3] | Potency [15] | Potency [4] | Potency [5] | Potency [6] | Potency [7] | Potency [8] | Potency [9] | Potency [10] | Potency [11] | Potency [12] | Potency [13]

COC(=O)[C@H]1[C@@H](OC(=O)c2ccccc2)C[C@@H]2CC[C@H]1N2C
inactive: Potency [1] | Potency [2] | Potency [20] | Potency [14] | Potency [3] | Potency [5] | Potency [7] | Potency [8] | Potency [9] | Potency [10] | Potency [16] | Potency [17] | Potency [18] | Potency [19] | Potency [11] | Potency [12] | Potency [13]

C[C@]12CC[C@H](O)C[C@H]1CC[C@@H]1[C@@H]2CC[C@]2(C)[C@@H](c3ccc(=O)oc3)C[C@H]3O[C@]132
active: Potency [20] 2.11 µM | Potency [14] 2.66 µM | Potency [5] 7.5 µM | Potency [6] 13.3 µM | Potency [18] 0.944 µM
inactive: Potency [2] | Potency [3] | Potency [8] | Potency [10] | Potency [17] | Potency [11] | Potency [13]

O=C1C=C2C=C[C@@H]3C[C@@]2(O1)[C@H]1CCCCN31
inactive: Potency [3] | Potency [15] | Potency [10] | Potency [17] | Potency [13]
active: Potency [2] 6.68 µM | Potency [20] 18.8 µM | Potency [4] 4.25 µM | Potency [5] 7.5 µM | Potency [6] 10.6 µM | Potency [8] 11.9 µM | Potency [9] 6.68 µM

CCc1cc(OC)c(C[C@@H](C)N)cc1OC
inactive: Potency [1] | Potency [2] | Potency [20] | Potency [3] | Potency [15] | Potency [4] | Potency [10] | Potency [13]
active: Potency [6] 63.6 µM | Potency [9] 56.7 µM

CC(C)[C@H]1C(=O)N2CCC[C@H]2[C@]2(O)O[C@](NC(=O)[C@@H]3C[C@@H]4c5cccc6[nH]cc(c56)C[C@H]4N(C)C3)(C(C)C)C(=O)N12
active: Potency [5] 29.8 µM | Potency [6] 29.8 µM | Potency [8] 29.8 µM | Potency [9] 29.8 µM | Potency [18] 11.9 µM
inactive: Potency [1] | Potency [3] | Potency [15] | Potency [16] | Potency [17] | Potency [19] | Potency [13]

C=CCC1([C@@H](C)CCC)C(=O)NC(=O)NC1=O
inactive: Potency [1] | Potency [2] | Potency [20] | Potency [14] | Potency [15] | Potency [4] | Potency [7] | Potency [8] | Potency [9] | Potency [10] | Potency [16] | Potency [17] | Potency [18] | Potency [19] | Potency [11] | Potency [12] | Potency [13]

OC[C@@H](O)[C@H]1O[C@@H]2O[C@@H](C(Cl)(Cl)Cl)O[C@@H]2[C@H]1O
inactive: Potency [2] | Potency [20] | Potency [14] | Potency [3] | Potency [15] | Potency [4] | Potency [5] | Potency [6] | Potency [7] | Potency [8] | Potency [9] | Potency [10] | Potency [16] | Potency [17] | Potency [18] | Potency [19] | Potency [11] | Potency [12] | Potency [13]

C[C@@H]1[C@@H]2Cc3ccc(O)cc3[C@@]1(C)CCN2CC1CC1
inactive: Potency [1] | Potency [20] | Potency [14] | Potency [3] | Potency [4] | Potency [5] | Potency [6] | Potency [7] | Potency [8] | Potency [9] | Potency [10] | Potency [11] | Potency [12] | PLD induction [13] 5.17% [at 7.66 µM]

O=C1Nc2ccc(Cl)cc2C(c2ccccc2Cl)=NC1O (configuration not stated)
inactive: Potency [1] | Potency [2] | Potency [20] | Potency [14] | Potency [3] | Potency [15] | Potency [4] | Potency [6] | Potency [7] | Potency [8] | Potency [9] | Potency [10] | Potency [16] | Potency [17] | Potency [18] | Potency [19] | Potency [11] | Potency [12] | Potency [13]
